# Experimental data taken from ChEMBL document CHEMBL1961873, “Compounds: GSK PKIS; Assays: Nanosyn kinase panel” (2012).
# Where “and” joins values, the source holds several entries; their conditions need not be identical. Equal values may be shown once.
# What was measured:
# [1] = target: Tyrosine-protein kinase receptor UFO (Homo sapiens) (UniProt P30530); settings: at 1 µM
# [2] = target: Tyrosine-protein kinase Blk (Homo sapiens) (UniProt P51451); settings: at 0.1 µM
# [3] = target: Tyrosine-protein kinase Blk (Homo sapiens) (UniProt P51451); settings: at 1 µM
# [4] = target: T1, Cytoplasmic tyrosine-protein kinase BMX (Homo sapiens) (UniProt P51813); settings: at 0.1 µM
# T1 sequence (whole entry): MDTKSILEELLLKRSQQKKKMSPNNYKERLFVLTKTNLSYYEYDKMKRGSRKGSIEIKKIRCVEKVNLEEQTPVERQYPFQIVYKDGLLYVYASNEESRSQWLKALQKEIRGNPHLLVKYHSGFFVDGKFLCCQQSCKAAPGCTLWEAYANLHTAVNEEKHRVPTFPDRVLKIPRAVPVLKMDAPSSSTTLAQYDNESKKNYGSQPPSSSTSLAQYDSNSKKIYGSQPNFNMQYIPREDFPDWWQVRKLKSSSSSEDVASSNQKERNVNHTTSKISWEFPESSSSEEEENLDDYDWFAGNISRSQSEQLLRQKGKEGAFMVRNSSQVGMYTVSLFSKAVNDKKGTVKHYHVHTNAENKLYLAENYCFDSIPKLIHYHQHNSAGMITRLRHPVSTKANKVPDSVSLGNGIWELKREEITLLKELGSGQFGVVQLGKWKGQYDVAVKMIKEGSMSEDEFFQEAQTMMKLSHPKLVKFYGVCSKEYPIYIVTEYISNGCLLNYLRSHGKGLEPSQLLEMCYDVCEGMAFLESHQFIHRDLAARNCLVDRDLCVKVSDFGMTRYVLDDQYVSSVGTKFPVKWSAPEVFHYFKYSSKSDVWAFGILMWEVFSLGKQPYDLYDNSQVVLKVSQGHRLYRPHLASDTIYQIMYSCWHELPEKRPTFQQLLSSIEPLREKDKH
# [5] = target: T1, Cytoplasmic tyrosine-protein kinase BMX (Homo sapiens); settings: at 1 µM
# [6] = target: Protein-tyrosine kinase 6 (Homo sapiens) (UniProt Q13882); settings: at 0.1 µM
# Sequence of Protein-tyrosine kinase 6 (Homo sapiens) (Q13882 whole entry, looked up): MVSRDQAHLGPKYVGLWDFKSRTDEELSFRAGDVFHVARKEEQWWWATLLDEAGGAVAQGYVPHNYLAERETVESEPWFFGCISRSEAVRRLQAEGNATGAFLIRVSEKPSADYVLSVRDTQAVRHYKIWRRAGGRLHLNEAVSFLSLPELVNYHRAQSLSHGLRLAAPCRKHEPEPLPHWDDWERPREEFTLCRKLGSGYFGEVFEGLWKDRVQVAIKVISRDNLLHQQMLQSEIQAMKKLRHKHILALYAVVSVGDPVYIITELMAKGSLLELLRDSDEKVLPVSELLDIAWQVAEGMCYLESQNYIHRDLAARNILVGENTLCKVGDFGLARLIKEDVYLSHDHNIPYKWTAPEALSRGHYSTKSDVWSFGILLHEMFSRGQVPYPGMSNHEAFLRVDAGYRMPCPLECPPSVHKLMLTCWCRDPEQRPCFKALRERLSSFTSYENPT
# [7] = target: Protein-tyrosine kinase 6 (Homo sapiens) (UniProt Q13882); settings: at 1 µM
# [8] = target: Tyrosine-protein kinase BTK (Homo sapiens) (UniProt Q06187); settings: at 0.1 µM
# Sequence of Tyrosine-protein kinase BTK (Homo sapiens) (Q06187 whole entry): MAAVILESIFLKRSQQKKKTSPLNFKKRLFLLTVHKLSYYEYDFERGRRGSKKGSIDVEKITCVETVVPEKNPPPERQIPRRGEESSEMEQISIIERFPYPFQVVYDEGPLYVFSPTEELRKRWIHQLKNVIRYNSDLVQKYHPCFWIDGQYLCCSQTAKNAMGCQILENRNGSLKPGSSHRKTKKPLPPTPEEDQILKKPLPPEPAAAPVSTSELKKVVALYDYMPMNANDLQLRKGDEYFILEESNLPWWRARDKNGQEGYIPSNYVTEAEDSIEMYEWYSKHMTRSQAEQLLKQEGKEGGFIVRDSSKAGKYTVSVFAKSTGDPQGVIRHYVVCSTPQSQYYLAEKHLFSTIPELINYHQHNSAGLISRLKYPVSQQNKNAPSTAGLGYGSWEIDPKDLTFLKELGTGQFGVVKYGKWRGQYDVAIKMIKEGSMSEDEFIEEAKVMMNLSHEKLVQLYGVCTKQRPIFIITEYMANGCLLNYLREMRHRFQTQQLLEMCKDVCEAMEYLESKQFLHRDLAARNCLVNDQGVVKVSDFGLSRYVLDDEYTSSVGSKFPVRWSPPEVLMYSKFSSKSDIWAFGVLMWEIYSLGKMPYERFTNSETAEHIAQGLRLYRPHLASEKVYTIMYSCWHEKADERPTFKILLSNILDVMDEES
# [9] = target: Tyrosine-protein kinase BTK (Homo sapiens) (UniProt Q06187); settings: at 1 µM
# [10] = target: Tyrosine-protein kinase CSK (Homo sapiens) (UniProt P41240); settings: at 0.1 µM
# [11] = target: Tyrosine-protein kinase CSK (Homo sapiens) (UniProt P41240); settings: at 1 µM
# [12] = target: T2, Discoidin domain-containing receptor 2 (Homo sapiens) (UniProt Q16832); settings: at 0.1 µM
# T2 sequence (whole entry): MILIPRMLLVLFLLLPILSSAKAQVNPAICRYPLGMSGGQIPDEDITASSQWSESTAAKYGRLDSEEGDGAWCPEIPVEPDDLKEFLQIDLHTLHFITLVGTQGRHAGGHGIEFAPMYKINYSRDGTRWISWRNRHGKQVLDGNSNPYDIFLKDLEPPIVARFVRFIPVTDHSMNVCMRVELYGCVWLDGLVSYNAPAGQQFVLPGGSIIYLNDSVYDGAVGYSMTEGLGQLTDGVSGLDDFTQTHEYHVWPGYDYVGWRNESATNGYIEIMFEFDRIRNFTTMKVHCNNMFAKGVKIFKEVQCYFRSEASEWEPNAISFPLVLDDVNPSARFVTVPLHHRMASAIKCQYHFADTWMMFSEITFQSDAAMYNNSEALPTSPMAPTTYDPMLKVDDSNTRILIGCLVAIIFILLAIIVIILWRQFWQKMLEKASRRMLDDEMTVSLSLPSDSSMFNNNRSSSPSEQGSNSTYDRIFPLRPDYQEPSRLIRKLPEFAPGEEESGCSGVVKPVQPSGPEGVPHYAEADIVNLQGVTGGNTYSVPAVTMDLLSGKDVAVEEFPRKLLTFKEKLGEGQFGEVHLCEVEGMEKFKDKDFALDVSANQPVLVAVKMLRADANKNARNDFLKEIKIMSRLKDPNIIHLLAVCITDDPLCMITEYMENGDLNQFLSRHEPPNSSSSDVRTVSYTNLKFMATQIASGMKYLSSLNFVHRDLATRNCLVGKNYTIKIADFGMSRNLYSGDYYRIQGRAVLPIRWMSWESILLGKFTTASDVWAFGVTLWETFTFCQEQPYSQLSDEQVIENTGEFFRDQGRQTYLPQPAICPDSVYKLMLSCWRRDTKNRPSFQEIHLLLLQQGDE
# [13] = target: T2, Discoidin domain-containing receptor 2 (Homo sapiens); settings: at 1 µM
# [14] = target: Epidermal growth factor receptor (Homo sapiens) (UniProt P00533); settings: at 0.1 µM
# Sequence of Epidermal growth factor receptor (Homo sapiens) (P00533 whole entry): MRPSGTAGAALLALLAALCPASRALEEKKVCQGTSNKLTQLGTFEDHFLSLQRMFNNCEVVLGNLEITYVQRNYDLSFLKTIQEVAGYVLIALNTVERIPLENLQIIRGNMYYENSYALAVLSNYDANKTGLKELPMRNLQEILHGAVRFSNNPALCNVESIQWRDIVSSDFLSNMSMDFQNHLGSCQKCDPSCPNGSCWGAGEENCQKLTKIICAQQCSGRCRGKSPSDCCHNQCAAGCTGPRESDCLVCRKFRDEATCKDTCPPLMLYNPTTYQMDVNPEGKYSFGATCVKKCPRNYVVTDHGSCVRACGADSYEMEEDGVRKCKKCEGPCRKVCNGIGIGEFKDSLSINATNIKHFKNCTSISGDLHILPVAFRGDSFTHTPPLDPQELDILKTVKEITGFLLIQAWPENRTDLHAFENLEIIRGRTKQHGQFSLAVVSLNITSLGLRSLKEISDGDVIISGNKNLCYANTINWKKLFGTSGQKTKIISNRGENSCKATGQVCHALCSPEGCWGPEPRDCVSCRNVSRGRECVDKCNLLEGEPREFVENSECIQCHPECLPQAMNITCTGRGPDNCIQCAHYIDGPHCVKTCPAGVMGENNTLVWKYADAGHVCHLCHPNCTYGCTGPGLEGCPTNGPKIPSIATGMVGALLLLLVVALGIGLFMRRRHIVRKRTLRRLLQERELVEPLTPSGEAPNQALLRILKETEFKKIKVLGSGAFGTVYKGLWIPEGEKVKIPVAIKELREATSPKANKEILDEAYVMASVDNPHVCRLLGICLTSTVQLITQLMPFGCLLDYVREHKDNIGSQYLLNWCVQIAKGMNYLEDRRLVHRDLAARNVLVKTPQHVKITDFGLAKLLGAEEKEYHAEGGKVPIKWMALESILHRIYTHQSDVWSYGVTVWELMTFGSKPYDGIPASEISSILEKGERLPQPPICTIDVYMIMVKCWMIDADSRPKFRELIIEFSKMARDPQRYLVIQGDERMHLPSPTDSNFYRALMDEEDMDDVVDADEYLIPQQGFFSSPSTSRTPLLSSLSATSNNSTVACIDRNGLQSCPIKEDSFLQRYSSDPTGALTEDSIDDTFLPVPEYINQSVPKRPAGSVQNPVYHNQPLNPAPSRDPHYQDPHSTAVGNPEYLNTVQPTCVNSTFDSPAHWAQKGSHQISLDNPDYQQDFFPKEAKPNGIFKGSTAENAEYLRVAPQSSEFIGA
# [15] = target: Epidermal growth factor receptor (Homo sapiens) (UniProt P00533); settings: at 1 µM
# [16] = system: Epidermal growth factor receptor (Homo sapiens), P00533 [L858R]; settings: at 0.1 µM
# [17] = system: Epidermal growth factor receptor (Homo sapiens), P00533 [L858R]; settings: at 1 µM
# [18] = system: Epidermal growth factor receptor (Homo sapiens), P00533 [L861Q]; settings: at 0.1 µM
# Sequence of Epidermal growth factor receptor (Homo sapiens), P00533 [L861Q] (P00533 whole entry L861Q): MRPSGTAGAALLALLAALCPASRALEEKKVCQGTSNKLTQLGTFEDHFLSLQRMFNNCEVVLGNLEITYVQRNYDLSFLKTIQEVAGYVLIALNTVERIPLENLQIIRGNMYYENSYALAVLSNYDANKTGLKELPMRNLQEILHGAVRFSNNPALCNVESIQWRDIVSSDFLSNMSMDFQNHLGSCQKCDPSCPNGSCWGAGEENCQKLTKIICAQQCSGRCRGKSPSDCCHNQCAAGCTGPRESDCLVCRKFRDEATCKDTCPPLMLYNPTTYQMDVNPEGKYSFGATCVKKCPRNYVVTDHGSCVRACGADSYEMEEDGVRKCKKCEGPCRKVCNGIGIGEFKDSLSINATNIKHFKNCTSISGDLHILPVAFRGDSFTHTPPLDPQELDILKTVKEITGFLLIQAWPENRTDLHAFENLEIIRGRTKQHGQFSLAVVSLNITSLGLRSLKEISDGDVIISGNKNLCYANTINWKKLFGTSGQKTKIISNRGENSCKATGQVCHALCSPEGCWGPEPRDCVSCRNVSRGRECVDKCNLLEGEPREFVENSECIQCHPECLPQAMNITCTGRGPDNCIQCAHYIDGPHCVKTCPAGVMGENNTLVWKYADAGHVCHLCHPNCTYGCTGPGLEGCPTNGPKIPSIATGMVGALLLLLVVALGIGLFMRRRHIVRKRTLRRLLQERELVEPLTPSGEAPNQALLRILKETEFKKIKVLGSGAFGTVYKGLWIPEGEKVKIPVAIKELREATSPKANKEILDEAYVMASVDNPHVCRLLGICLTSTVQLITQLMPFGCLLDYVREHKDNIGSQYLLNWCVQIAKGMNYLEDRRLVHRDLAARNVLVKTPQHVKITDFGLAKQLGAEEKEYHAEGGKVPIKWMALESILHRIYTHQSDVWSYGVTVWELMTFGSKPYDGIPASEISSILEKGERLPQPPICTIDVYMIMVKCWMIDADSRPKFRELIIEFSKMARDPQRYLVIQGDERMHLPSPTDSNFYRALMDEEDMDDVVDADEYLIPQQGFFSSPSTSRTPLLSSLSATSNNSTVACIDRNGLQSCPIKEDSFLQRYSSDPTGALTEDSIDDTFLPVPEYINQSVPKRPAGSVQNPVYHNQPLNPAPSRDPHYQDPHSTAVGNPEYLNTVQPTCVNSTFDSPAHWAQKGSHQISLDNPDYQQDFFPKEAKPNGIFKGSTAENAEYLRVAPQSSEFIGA
# [19] = system: Epidermal growth factor receptor (Homo sapiens), P00533 [L861Q]; settings: at 1 µM
# [20] = system: Epidermal growth factor receptor (Homo sapiens), P00533 [T790M]; settings: at 0.1 µM
# Sequence of Epidermal growth factor receptor (Homo sapiens), P00533 [T790M] (P00533 whole entry T790M): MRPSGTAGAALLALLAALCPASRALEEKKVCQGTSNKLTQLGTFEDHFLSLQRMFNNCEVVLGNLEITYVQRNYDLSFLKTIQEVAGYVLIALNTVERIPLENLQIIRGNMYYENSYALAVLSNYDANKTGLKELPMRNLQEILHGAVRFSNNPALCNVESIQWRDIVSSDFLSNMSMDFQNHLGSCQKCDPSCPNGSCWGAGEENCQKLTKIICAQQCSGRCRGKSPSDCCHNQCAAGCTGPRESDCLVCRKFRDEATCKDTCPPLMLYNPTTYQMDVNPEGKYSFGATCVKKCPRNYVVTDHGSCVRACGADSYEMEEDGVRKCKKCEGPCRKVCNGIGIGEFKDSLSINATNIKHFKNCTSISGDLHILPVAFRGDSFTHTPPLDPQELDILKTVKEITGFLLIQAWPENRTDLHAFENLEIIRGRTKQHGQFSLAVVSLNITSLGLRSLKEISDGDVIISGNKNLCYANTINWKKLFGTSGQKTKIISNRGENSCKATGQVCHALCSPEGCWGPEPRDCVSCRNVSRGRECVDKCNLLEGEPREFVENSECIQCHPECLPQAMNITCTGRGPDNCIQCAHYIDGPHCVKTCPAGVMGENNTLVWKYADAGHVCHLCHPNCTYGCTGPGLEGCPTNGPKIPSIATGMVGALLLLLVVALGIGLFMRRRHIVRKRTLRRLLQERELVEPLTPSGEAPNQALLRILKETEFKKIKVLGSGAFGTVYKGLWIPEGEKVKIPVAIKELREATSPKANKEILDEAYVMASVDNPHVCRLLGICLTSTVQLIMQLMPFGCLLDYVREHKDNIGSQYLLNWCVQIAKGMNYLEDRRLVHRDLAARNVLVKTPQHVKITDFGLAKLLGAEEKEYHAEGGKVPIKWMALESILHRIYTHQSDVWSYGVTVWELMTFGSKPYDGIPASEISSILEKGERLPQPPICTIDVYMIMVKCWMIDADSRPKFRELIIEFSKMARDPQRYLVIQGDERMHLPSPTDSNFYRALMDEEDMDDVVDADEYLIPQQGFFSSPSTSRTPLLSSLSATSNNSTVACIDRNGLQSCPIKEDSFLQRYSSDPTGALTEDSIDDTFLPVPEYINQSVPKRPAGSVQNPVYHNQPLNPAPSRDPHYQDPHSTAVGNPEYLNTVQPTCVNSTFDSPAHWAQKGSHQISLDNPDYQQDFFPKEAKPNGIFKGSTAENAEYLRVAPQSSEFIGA
SMILES,inhibition [1],inhibition [2],inhibition [3],inhibition [4],inhibition [5],inhibition [6],inhibition [7],inhibition [8],inhibition [9],inhibition [10],inhibition [11],inhibition [12],inhibition [13],inhibition [14],inhibition [15],inhibition [16],inhibition [17],inhibition [18],inhibition [19],inhibition [20]
COc1cc2c(cc1Nc1nc(Nc3cccc(F)c3C(N)=O)c3cc[nH]c3n1)N(C(=O)CN1CCN(C(C)C)CC1)CC2,2.45%,-0.36%,-0.42%,2.26%,3.16%,-1.33%,3.54%,-0.03%,-1.36%,-1.06%,-3.02%,-1.78%,-0.55%,2.48%,17.1%,-0.57%,15.1%,1.65%,13.7%,2.59%
CC(C)c1ccc(-c2cc(-c3c[nH]nc3-c3ccccn3)ccn2)cc1,2.69%,1.02%,0.42%,-0.47%,2.05%,-0.52%,0.14%,-1.28%,-1.36%,1.02%,-3.97%,3.76%,4.98%,1.84%,3.14%,1.78%,0.3%,0.09%,-0.98%,-0.66%
Nc1ncnc2occ(-c3ccc(NC(=O)Nc4cc(C(F)(F)F)ccc4F)cc3)c12,37.3% and 23.5%,4.09% and 1.25%,39% and 23.5%,17.8% and 9.86%,69.5% and 57.2%,3.76% and -0.33%,4.26% and 3.06%,0.97% and 0.09%,5.11% and 1.18%,6.39% and 0.36%,41% and 18.6%,46.1% and 33.6%,80% and 79.7%,1.05% and 12.5%,5.41% and 15.6%,2.23% and 3.14%,1.42% and 3.22%,3.11% and 1.25%,1.69% and 1.44%,1.74% and 0.3%
COc1ccc(Nc2ncc(-c3ccccc3)o2)cc1OC,3.31%,1.21%,24.1%,-7.7%,4.92%,0.75%,2.71%,0.8%,2.81%,1.21%,-1.08%,-0.12%,5.66%,1.83%,5.16%,-1.38%,2.96%,-1.19%,0.83%,0.72%
CN1CCN(Cc2ccc(-c3cc4ncnc(Nc5ccc(OCc6cccc(F)c6)c(Cl)c5)c4s3)o2)CC1,-0.55% and -6.25%,2.97% and 3.59%,13.3% and 15.7%,1.68% and 6.37%,5.03% and 3.73%,6.28% and 7.91%,29.5% and 33.2%,-0.21% and -0.71%,2.04% and 2.62%,2.47% and 5.63%,12.6% and 17.7%,1.16% and 0.39%,1.23% and -0.86%,–,–,–,–,–,–,–
Cc1cc(O)cc(C)c1/C=C/c1cncc(C(=O)OC(C)(C)C)c1,-3.72%,4.36%,21.7%,9.3%,47.3%,18.1%,67.5%,0.92%,12.8%,7.62%,32.9%,1.51%,2.49%,1.62%,5.14%,3.7%,17%,2.25%,4.72%,0.92%
O=C(Nc1n[nH]c2nnc(-c3cccnc3)cc12)C1CC1,1.65%,0.58%,2.68%,-0.2%,0.81%,-0.91%,-0.57%,0.26%,-0.1%,-1.49%,-1.56%,-0.82%,-1%,0.34%,1.5%,-2.25%,2.57%,-1.02%,-0.99%,-0.29%
COC(=O)Nc1nc2ccc(Oc3ccc(NC(=O)Nc4cc(C(F)(F)F)ccc4F)cc3)cc2s1,46.6%,0.64%,3.2%,0.05%,2.68%,1.06%,0.36%,-0.69%,-0.85%,4.36%,33.4%,62.7%,83.6%,1.66%,3.16%,-2.69%,2.24%,-1.23%,1.41%,0.17%
O=C(O[C@H]1CN[C@H](C#Cc2cc3ncnc(Nc4ccc5c(cnn5Cc5ccccc5)c4)c3s2)C1)N1CCOCC1,2.46%,-0.69%,6.27%,-1.03%,2.39%,1.71%,2.7%,2.14%,1.05%,-1.39%,4.15%,0.56%,0.22%,72.3%,83.3%,14.2%,56.2%,25.9%,44.2%,0.87%
COc1ccc(-c2nn3ncccc3c2-c2ccnc(Nc3ccc(F)c(F)c3)n2)cc1,-3.4%,3.7%,7.65%,6.68%,6.9%,9.68%,46.2%,0.77%,0.68%,4.89%,8.37%,4.41%,34.7%,1.6%,9.46%,3.72%,21.4%,3.55%,10.2%,3.23%
COc1cccc(Nc2nccc(-c3cnn4ncccc34)n2)c1,11.4%,2.91%,14%,9.52%,21.8%,1.39%,10.1%,0.35%,4.57%,4.74%,11.8%,0.85%,4.16%,-2.03%,5.8%,2.1%,9.34%,1.66%,3.56%,1.52%
COc1ccc2ncn(-c3cc(O[C@H](C)c4ccccc4C(F)(F)F)c(C(N)=O)s3)c2c1,1.8%,-0.74%,2.3%,-0.1%,1.93%,-0.2%,-0.61%,-0.76%,-0.74%,-1.23%,-2.18%,-0.82%,-2.22%,0.37%,2.93%,-1.19%,1.03%,-0.87%,0.54%,-1.45%
COC(=O)Nc1nc2cc(Oc3ccc(NC(=O)Nc4ccccc4)cc3)ccc2[nH]1,-3.64%,2.65%,3.63%,3.17%,3.73%,1.45%,2.78%,0.55%,0.58%,4.95%,1.41%,77.2%,81.4%,0.9%,-0.33%,0.78%,4.35%,1.19%,1.08%,-1.39%
CCN1CCC(C(=O)Nc2n[nH]c3nnc(-c4cccc(F)c4F)cc23)CC1,2.22%,0.62%,2.33%,-0.1%,1.04%,-0.63%,-0.63%,0%,-0.5%,2.49%,-0.26%,1.13%,1.17%,1.21%,2.27%,-0.75%,1.38%,-0.05%,-0.76%,-1.59%
